Results taken from PubChem BioAssay (Tox21).
Results filed as inconclusive are left out. Activity calls are given as the source filed them. Unless noted, the call rests on the fitted dose curve.

Key:
[1] = Nuclear factor erythroid 2-related factor 2/antioxidant responsive element (Nrf2/ARE) small molecule agonists: qHTS cell viability counter screen in human keratinocytes (AID 1919968; active means well fitted curve in the direction sought with a large enough effect in the repeat runs; an effect the other way counts as inactive or inconclusive; further: nearly all actives have a fitted effect of over 55% in size)
In short: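 KeratinoSens HaCaT cells, 1,500/well, preincubated 5 h, then exposed to compounds in DMSO for 23 h at 37 C/5% CO2. Viability read as CellTiter-Fluor fluorescence after 1 h, in the same wells as the ARE-luciferase read.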

[2] = Nuclear factor erythroid 2-related factor 2/antioxidant responsive element (Nrf2/ARE) small molecule agonists: luciferase reporter gene qHTS assay in human keratinocytes (AID 1919969); further: nearly all actives have a fitted effect of over 35% in size; further: potency means the concentration at half of the fitted maximal effect
[3] = molecular target: Gonadotropin-releasing hormone receptor (Homo sapiens) (UniProt P30968); experiment: Human gonadotropin-releasing hormone receptor (GnRHR) small molecule agonists, calcium flux assay in GnRHR-HEK293 cells (AID 1920063); further: nearly all actives have a fitted effect of over 35% in size
Sequence of Gonadotropin-releasing hormone receptor (Homo sapiens) (P30968 whole entry, looked up): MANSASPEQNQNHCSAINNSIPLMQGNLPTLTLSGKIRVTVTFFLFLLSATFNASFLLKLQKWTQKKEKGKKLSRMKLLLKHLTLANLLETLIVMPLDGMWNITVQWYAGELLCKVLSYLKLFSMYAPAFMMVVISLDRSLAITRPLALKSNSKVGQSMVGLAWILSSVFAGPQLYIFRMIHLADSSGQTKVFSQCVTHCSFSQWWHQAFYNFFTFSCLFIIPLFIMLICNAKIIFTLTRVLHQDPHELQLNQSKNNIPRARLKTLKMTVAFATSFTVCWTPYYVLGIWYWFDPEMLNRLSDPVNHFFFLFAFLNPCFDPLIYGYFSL
In short: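 HEK293 cells stably expressing human GnRHR were dye-loaded for 1 h at 37 C. Compound was added in agonist mode and fluorescence (Ex/Em 480/540) recorded kinetically for 3 min. Fifteen concentrations, triplicates.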

[4] = molecular target: KiSS-1 receptor (Homo sapiens) (UniProt Q969F8); experiment: Human kisspeptin (KISS1R) small molecule agonists, calcium flux assay in KISS1R-HEK293 cells (AID 1920064; active means well fitted curve in the direction sought with a large enough effect in the repeat runs; an effect the other way counts as inactive or inconclusive)
Sequence of KiSS-1 receptor (Homo sapiens) (Q969F8 whole entry, looked up): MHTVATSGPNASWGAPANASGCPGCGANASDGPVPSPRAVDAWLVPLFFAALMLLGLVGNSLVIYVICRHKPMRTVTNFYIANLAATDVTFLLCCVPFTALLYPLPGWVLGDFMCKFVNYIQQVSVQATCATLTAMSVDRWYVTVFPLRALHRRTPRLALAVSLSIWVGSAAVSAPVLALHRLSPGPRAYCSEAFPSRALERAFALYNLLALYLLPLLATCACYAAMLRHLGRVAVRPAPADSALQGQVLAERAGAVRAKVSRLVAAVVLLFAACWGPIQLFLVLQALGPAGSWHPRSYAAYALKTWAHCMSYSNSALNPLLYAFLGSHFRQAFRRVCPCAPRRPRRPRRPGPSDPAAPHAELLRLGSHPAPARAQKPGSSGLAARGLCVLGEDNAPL
In short: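 HEK293 cells stably expressing human KISS1R were loaded with calcium dye for 1 h at 37 C, then given compound; fluorescence (Ex/Em 480/540) was read kinetically for 3 min. Fifteen concentrations, triplicate.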

[5] = G protein-coupled receptor (GPCR) small molecule agonists, calcium flux assay: HEK293 wild type cell line counter screen (AID 1920065)
In short: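 Wild-type HEK293 cells plated 18 h, loaded with calcium dye 1 h at 37 C, then compounds added in agonist mode (ATP as positive control). Kinetic fluorescence Ex/Em 480/540 recorded 3 min at 1 sec intervals; 15 concentrations, triplicate.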

[6] = p53 small molecule agonists, cell-based qHTS assay with human liver microsomes: qHTS cell viability counter screen (AID 1963579); further: nearly all actives have a fitted effect of over 45% in size
In short: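 p53RE-bla cells (4,000/well) were pre-incubated 5 h at 37 C, then given compounds in DMSO plus human liver microsomes (0.5 mg/mL final) and NADPH (0.5 mg/mL final) for 16 h at 37 C. Viability was read by CellTiter-Glo luminescence.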

[7] = p53 small molecule agonists, cell-based qHTS assay with rat liver microsomes: qHTS cell viability counter screen (AID 1963580); further: nearly all actives have a fitted effect of over 45% in size
In short: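 p53RE-bla HCT-116 cells (4,000/well) rested 5 h at 37 C, then given Tox21 compounds in DMSO with rat liver microsomes (0.5 mg/mL final) plus NADPH (0.5 mg/mL final) for 16 h at 37 C. Viability read by CellTiter-Glo luminescence after 30 min at room temperature.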

[8] = p53 small molecule agonists, cell-based qHTS assay: qHTS cell viability counter screen (AID 1963581); further: nearly all actives have a fitted effect of over 45% in size
In short: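 p53RE-bla HCT-116 cells, compounds added 5 h after plating and incubated 16 h at 37 C. Cytotoxicity measured in the same wells as intracellular ATP by CellTiter-Glo luminescence after 30 min at room temperature.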

[9] = molecular target: 5-hydroxytryptamine receptor 2A (Homo sapiens) (UniProt P28223); experiment: 5-hydroxytryptamine receptor 2A (HTR2A) small molecule antagonists, cell-based qHTS assay (AID 1963586); further: nearly all actives have a fitted effect of over 45% in size
Sequence of 5-hydroxytryptamine receptor 2A (Homo sapiens) (P28223 whole entry, looked up): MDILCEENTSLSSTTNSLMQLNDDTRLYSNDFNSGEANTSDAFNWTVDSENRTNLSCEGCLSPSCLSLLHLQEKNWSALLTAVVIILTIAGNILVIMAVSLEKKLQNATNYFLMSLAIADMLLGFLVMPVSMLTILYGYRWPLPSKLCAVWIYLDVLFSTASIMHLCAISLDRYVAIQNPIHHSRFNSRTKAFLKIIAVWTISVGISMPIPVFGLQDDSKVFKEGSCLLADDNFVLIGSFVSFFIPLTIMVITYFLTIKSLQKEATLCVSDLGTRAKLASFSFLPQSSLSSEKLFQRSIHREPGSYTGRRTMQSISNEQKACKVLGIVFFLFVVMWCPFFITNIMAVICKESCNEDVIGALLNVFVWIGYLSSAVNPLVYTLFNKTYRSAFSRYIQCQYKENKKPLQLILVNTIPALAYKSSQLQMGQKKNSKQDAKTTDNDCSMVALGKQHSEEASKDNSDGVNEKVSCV
In short: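 Antagonist-mode intracellular calcium assay: DOI (4 nM) added after 5 min compound pre-incubation at room temperature to dye-loaded HTR2A-CHO cells. Fluorescence followed for 3 min, sampled every second.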

[10] = molecular target: Muscarinic acetylcholine receptor M1 (Homo sapiens) (UniProt P11229); experiment: Cholinergic receptor muscarinic 1 (CHRM1) small molecule antagonists, cell-based qHTS assay (AID 1963588); further: nearly all actives have a fitted effect of over 40% in size
Sequence of Muscarinic acetylcholine receptor M1 (Homo sapiens) (P11229 whole entry, looked up): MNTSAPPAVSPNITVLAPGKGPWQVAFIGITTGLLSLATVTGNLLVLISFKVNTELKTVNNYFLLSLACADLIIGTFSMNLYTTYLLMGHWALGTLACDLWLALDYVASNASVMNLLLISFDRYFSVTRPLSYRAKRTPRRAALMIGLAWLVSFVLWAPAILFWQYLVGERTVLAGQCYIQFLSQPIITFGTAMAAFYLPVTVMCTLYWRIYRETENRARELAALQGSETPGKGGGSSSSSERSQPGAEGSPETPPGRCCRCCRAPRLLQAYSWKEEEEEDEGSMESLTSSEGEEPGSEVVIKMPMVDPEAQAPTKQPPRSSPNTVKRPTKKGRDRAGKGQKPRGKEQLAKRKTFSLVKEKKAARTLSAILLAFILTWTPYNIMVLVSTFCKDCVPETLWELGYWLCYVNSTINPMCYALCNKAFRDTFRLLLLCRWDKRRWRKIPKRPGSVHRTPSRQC
In short: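 CHRM1-CHO calcium-flux assay, antagonist mode. Cells were seeded 18 h, dye-loaded 1 h at 37 C and given compound for 5 min at RT, then acetylcholine was added at 50nM. FDSS fluorescence was read 3 min; 15 concentrations, three runs.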

[11] = molecular target: Muscarinic acetylcholine receptor M1 (Homo sapiens) (UniProt P11229); experiment: Cholinergic receptor muscarinic 1 (CHRM1) small molecule agonists, cell-based qHTS assay (AID 1963589); further: nearly all actives have a fitted effect of over 35% in size
In short: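 CHO cells stably expressing human CHRM1 were loaded with calcium dye for 1 h at 37 C, then compound was added in agonist mode. Intracellular calcium fluorescence was followed kinetically at 1 s intervals. Fifteen concentrations were tested in three independent runs.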

[12] = cAMP Responsive Elements (CRE) small molecule antagonists, cell-based qHTS assay (AID 1963591; active means well fitted inhibition curve with a large enough effect in the signal ratio in the repeat runs, not every such curve was filed as active; the % refers to the signal ratio)
In short: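 CRE-bla HEK293T cells plated 18 h, then given compound plus NKH477 at 0.25 uM final for 3 h at 37C. Beta-lactamase reporter read with LiveBLAzer B/G FRET substrate after 2 h at room temperature.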

[13] = molecular target: Beta-2 adrenergic receptor (Homo sapiens) (UniProt P07550); experiment: Adrenergic beta2 receptor (ADRB2) small molecule antagonists, cell-based qHTS assay (AID 1963592); further: series mostly up to about 92 µM; nearly all actives have a fitted effect of over 50% in size
Sequence of Beta-2 adrenergic receptor (Homo sapiens) (P07550 whole entry, looked up): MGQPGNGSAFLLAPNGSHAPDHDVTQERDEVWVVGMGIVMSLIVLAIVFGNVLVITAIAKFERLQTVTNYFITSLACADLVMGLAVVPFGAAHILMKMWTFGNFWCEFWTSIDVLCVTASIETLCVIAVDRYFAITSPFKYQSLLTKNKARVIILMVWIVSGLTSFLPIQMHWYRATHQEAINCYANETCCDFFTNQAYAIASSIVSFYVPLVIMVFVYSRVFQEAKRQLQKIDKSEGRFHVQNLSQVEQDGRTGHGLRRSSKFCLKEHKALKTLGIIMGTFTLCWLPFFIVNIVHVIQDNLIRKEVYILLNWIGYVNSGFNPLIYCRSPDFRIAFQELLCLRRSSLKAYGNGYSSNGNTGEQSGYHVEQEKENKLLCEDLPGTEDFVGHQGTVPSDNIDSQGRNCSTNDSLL
In short: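 Cells (CHO, stable ADRB2 overexpression) incubated 18-20hr at 37C; compounds added from DMSO; agonist mix (1nM isoproterenol, 100uM IBMX, 25uM Ro-20-1724) added; 0.5hr RT; d2-cAMP and anti-cAMP-cryptate added; 1hr RT; 665/615 nm read.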

[14] = molecular target: D(2) dopamine receptor (Homo sapiens) (UniProt P14416); experiment: Dopamine D2 receptor (DRD2) small molecule agonists, cell-based qHTS assay (AID 1963594); further: nearly all actives have a fitted effect of over 35% in size
Sequence of D(2) dopamine receptor (Homo sapiens) (P14416 whole entry, looked up): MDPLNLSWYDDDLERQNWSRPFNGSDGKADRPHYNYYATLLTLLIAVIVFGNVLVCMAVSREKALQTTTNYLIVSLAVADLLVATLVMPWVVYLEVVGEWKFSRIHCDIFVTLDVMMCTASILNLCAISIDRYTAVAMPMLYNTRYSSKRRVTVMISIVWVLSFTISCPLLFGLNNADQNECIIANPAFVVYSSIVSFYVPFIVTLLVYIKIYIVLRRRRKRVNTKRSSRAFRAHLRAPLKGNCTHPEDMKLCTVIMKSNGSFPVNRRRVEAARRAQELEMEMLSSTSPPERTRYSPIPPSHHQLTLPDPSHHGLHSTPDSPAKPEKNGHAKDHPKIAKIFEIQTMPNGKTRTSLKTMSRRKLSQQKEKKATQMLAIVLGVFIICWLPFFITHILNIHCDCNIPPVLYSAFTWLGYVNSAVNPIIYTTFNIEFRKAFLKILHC
In short: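 HEK293 cells stably expressing DRD2 were cultured 24 h at 37 C, then given Ro20-1724 (0.1 mM final) and compounds for 10 min at room temperature. NKH477 (200nM) was then added for 30 min. cAMP was read by HTRF.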

[15] = molecular target: D(2) dopamine receptor (Homo sapiens) (UniProt P14416); experiment: Dopamine D2 receptor (DRD2) small molecule antagonists, cell-based qHTS assay (AID 1963595; active means well fitted inhibition curve with a large enough effect in the signal ratio in the repeat runs, with a control signal flat; the % refers to the signal ratio)
In short: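 HTRF cAMP read-out at 665 and 620 nm emission (340 nm excitation). Antagonist mode: compounds were tested against 12 nM quinpirole in DRD2-HEK293 cells, with 200 nM NKH477 raising cAMP and 0.1 mM Ro20-1724 blocking its breakdown.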

[16] = molecular target: 5-hydroxytryptamine receptor 2A (Homo sapiens) (UniProt P28223); experiment: 5-hydroxytryptamine receptor 2A (HTR2A) small molecule agonists, cell-based qHTS assay (AID 1963587); further: nearly all actives have a fitted effect of over 30% in size
In short: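 HTR2A-CHO cells, plated 18 h at 37 C/5% CO2, dye-loaded 1 h at 37 C; compounds in DMSO added by pin tool (agonist mode). Intracellular calcium flux read as kinetic fluorescence on FDSS over 2 min at 1 s intervals.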

[17] = cAMP Responsive Elements (CRE) small molecule agonists, cell-based qHTS assay (AID 1963590)
In short: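 CRE-bla HEK 293T cells, 2,000/well in DMEM with 10% dialyzed FBS and 25 mM HEPES, pre-incubated 18 h at 37 C, then exposed to compound 3 h at 37 C. Beta-lactamase reporter read with LiveBLAzer B/G FRET substrate after 2 h at room temperature.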

[18] = molecular target: Beta-2 adrenergic receptor (Homo sapiens) (UniProt P07550); experiment: Adrenergic beta2 receptor (ADRB2) small molecule agonists, cell-based qHTS assay (AID 1963593);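 further: CHO cells stably overexpressing human ADRB2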
In short: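 CHO cells stably over-expressing ADRB2 were plated overnight at 37C, then dosed with compounds plus a stimulation mix containing 100uM IBMX and 25uM Ro-20-1724 for 0.5hr at room temperature. cAMP was measured by HTRF competition, 1hr.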
On the % scale 0 is the no-effect control and ±100 the full control effect.

O=C(O)/C=C(\CC(=O)O)C(=O)O
inactive: Potency [1] | Potency [2] | Potency [3] | Potency [4] | Potency [5] | Potency [6] | Potency [7] | Potency [8] | Potency [9] | Potency [10] | Potency [11] | Potency [12] | Potency [13] | Potency [14] | Potency [15]

N=C(N)S(=O)O
inactive: Potency [1] | Potency [2] | Potency [3] | Potency [4] | Potency [5] | Potency [6] | Potency [7] | Potency [8] | Potency [16] | Potency [10] | Potency [11] | Potency [12] | Potency [13] | Potency [14] | Potency [15]

CC(CSC(=O)c1ccccc1)C(=O)N1C[C@@H](Sc2ccccc2)C[C@H]1C(=O)O (some centres not stated)
inactive: activity change, negative = cytotoxicity [1] -6.69% [at 19 µM] | activity, positive = activation [2] -3.94% [at 19 µM] | activity change [3] -1.85% [at 11.8 µM, hits give high values] | activation [4] -0.676% [at 15.8 µM] | activation [5] 0.566% [at 11.8 µM] | activity change, negative = cytotoxicity [6] -12.9% [at 13.5 µM] | activity change, negative = cytotoxicity [7] -5.44% [at 13.5 µM] | activity change, negative = cytotoxicity [8] 14.1% [at 13.5 µM] | activity, negative = inhibition [9] 20.9% [at 12.7 µM] | activity, negative = inhibition [10] 17.6% [at 12.6 µM] | activation [11] -0.159% [at 15.8 µM] | activation [17] -1.82% [at 19 µM] | activity change, negative = inhibition [13] 10.2% [at 19 µM]

O=[N+]([O-])c1nccn1CO[C@@H](CO)[C@H](O)CO
inactive: Potency [1] | Potency [2] | Potency [3] | Potency [4] | Potency [5] | Potency [6] | Potency [7] | Potency [8] | Potency [9] | Potency [10] | Potency [11] | Potency [12] | Potency [13] | Potency [18] | Potency [15]

O=C(O)CCSSCCC(=O)O
inactive: Potency [1] | Potency [2] | Potency [3] | Potency [4] | Potency [5] | Potency [6] | Potency [7] | Potency [8] | Potency [16] | Potency [10] | Potency [11] | Potency [17] | Potency [12] | Potency [13] | Potency [18] | Potency [14] | Potency [15]

NC(CCC(=O)O)C(=O)O (configuration not stated)
inactive: Potency [1] | Potency [2] | Potency [3] | Potency [4] | Potency [5] | Potency [6] | Potency [7] | Potency [8] | Potency [16] | Potency [10] | Potency [11] | Potency [17] | Potency [13] | Potency [14] | Potency [15]

NCCc1ccn[nH]1
inactive: Potency [1] | Potency [2] | Potency [3] | Potency [4] | Potency [5] | Potency [6] | Potency [7] | Potency [8] | Potency [16] | Potency [10] | Potency [11] | Potency [17] | Potency [13] | Potency [18] | Potency [14] | Potency [15]

CC(C)CCC(=O)CCC(C)C
inactive: Potency [1] | Potency [2] | Potency [3] | Potency [4] | Potency [5] | Potency [6] | Potency [7] | Potency [8] | Potency [16] | Potency [10] | Potency [11] | Potency [17] | Potency [12] | Potency [13] | Potency [14] | Potency [15]

O=C(NS(=O)(=O)/C=C/c1cccs1)c1ccc(F)cc1Br
inactive: Potency [1] | Potency [3] | Potency [4] | Potency [5] | Potency [6] | Potency [7] | Potency [8] | Potency [16] | Potency [10] | Potency [11] | Potency [17] | Potency [13] | Potency [14] | Potency [15]
active: Potency [2] 27.3 µM
